“And” between values parts separate entries of the source, which are not always exact repeats. Equal values may be shown once. Where a structure was tested more than once in an assay, its records may differ in their call. The source made the active and inactive calls. Rule for the calls: active = hit-call score of the fitted dose curve at least 0.9, where 1 is the maximum; inactive = score below 0.9.

The AC50 is the concentration at which the activity in the assay is half-maximal.

A short description of this assay: ATG_CMV_CIS: Attagene CIS-FACTORIAL HepG2 Assay for human CMV (Internal Marker) (AID 2282928).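 Note: endpoint acts as a background internal control marker rather than a target.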 The note with it: HepG2 CMV promoter reporter, transcription factor profiling; actives raise or lower the signal. As for the experimental part: ATG_CIS is a cell-based, multiplexed-readout assay that uses HepG2, a human liver cell line, with measurements taken at 24 hours after chemical dosing in a 24-well plate.ATG_CMV_CIS is one of 52 assay component(s) measured or calculated from the ATG_CIS assay. It is designed to make measurements of mRNA induction, a form of inducible reporter, as detected with fluorescence intensity signals by Reverse transcription polymerase chain reaction (RT-PCR) and Capillary electrophoresis technology.Data from the assay component ATG_CMV_CIS was analyzed into 1 assay endpoint. This assay endpoint, ATG_CMV_CIS, was analyzed with bidirectional fitting relative to DMSO as the negative control and baseline of activity. Using a type of inducible reporter, measures of mRNA for gain or loss-of-signal activity can be used to understand the background control at the transcription factor-level as they relate to the gene . Furthermore, this assay endpoint can be referred to as a secondary readout, because this assay has produced multiple assay endpoints where this one serves a background control function. To generalize the intended target to other relatable targets, this assay endpoint is annotated to the background measurement intended target family, where the subfamily is internal marker.
Human liver HepG2 cells are transiently transfected with multiple reporter transcription units (MRTUs) in 6-well plates using FuGene 6 reagent (Roche; 3 ml FuGene/1 mg DNA). The MRTU constructs are regulated by a cis-regulating element (promoter). […] A major difference between the CIS and TRANS system is that in CIS activities of endogenous TFs are measured, whereas the TRANS assay evaluates changes in activities of exogenous, chimeric NR-Gal4 proteins. […] At the end of 24 hour incubation, total RNA was isolated using TriZol reagent (Invitrogen). The isolated RNA is then reverse-transcribed using oligo(dT) primer and Mo-MLV reverse transcriptase (Invitrogen) with DNAse I (Ambion) treatment for 30 min. The one-tenth of the produced cDNA was amplified by PCR using Taq DNA polymerase (Invitrogen) and two reporter sequence-specific primers. The PCR products were fluorescently labeled by primer extension with 6-arboxyfluorescein (6-FAM) 5'-labeled reporter sequence-specific primer (2 min at 95 C, 20 s at 68 C and 10 min at 72 C) and these products were digested with 5U of HpaI (New England Biolabs) for 2h at 37 C. The fragments were purified using Qiaquick PCR columns (Qiagen), analyzed on an ABI 3130xL genetic analyzer (Applied Biosystems) with peak positions identified by using a set of X-rhodamine (ROX)-labeled MapMarker1000 molecular weight standards (BioVentures). The raw capillary electrophoresis data was processed using Attagraph software (Attagene).
Turning to `c1ccc(N=NNc2ccccc2)cc1`, the compound was called inactive.
Still for that read-out and setting: the same measure for `Nc1cccc2ccccc12`: “inactive”; for `COS(=O)(=O)c1ccc(C)cc1`: “inactive”; for `CC(=O)C=C(C)C`: “inactive”.
Consider `COc1cc(OC)nc(NC(=O)NS(=O)(=O)c2ncccc2C(=O)N(C)C)n1`, for which the result was inactive.
`CCOC(=O)CP(=O)(OCC)OCC`: the outcome was inactive.
Take `CC1(C)Cc2cccc(O)c2O1`: the compound was classed as inactive.
For `CCC[CH2][Sn]([Cl])([Cl])[Cl]`, the compound was called inactive.
For the compound `CCOC(=O)/C=C(C)/C=C/C[C@@H](C)CCCC(C)C`, the AC50 is 132 µM (active).
Consider `C=CC#N`, for which the compound was classed as inactive.
Consider `CC(=[OH+])/C=C(/C)[O-].CC(=[OH+])/C=C(/C)[O-].CC(=[OH+])/C=C(/C)[O-].[Fe]`, for which the result was inactive.
Take `O=C(c1ccccc1)C(Cl)Cl`: the AC50 was 28.7 µM (active).
On to `O=S(=O)(c1ccc(Cl)cc1)c1ccc(Cl)cc1`, for which the concentration at half-maximal activity (AC50) is 16.5 µM (active).
With `c1cc[c]([Hg][c]2ccccc2)cc1`, the call was inactive.
Same read-out and setting: the same measure for `CC(C)(OO)c1ccccc1`: “inactive”.
For the compound `O=C(O)C(F)(F)C(F)(F)C(F)(F)C(F)(F)C(F)(F)C(F)(F)C(F)(F)C(F)(F)C(F)(F)C(F)(F)F`, the AC50 is 50.4 µM (active) and 31.3 µM (active).
Consider `CC(C)c1ccc(CO)cc1`, for which the call was inactive.
On the same count and under the same terms, the same measure for `ClC1(Cl)C2(Cl)C3(Cl)C4(Cl)C(Cl)(Cl)C5(Cl)C3(Cl)C1(Cl)C5(Cl)C24Cl` (stereo not given): “inactive”; for `NNC(=S)NN`: “inactive”; for `CCSC(C)CC1CC(=O)C(C(CC)=NOC/C=C/Cl)=C(O)C1` (stereo not given): “inactive”.
Turning to `CC(Br)C(=O)O` (stereo not given), the compound was classed as inactive.
On the same count and under the same terms, the same measure for `ClC(Cl)=C(Cl)C(Cl)=C(Cl)Cl`: “inactive”; for `OCC(O)CCl` (stereo not given): “inactive”.
On the same count and under the same terms, the same measure for `CCCCOCCOC(C)=O`: “inactive”; for `COc1ccccc1OC`: “inactive”; for `ClCC(Cl)CCl`: “inactive”.
On the same count and under the same terms, the same measure for `CCC(=O)C(CC(C)N(C)C)(c1ccccc1)c1ccccc1` (stereo not given): “inactive”.
Turning to `C[C@@H]1C[C@@H]([C@H](O)CC2CC(=O)NC(=O)C2)C(=O)[C@@H](C)C1`, the result was inactive and the AC50 is 0.286 µM (active).
`O=Cc1cccc(Oc2ccccc2)c1`: the compound was classed as inactive.
Take `CCOP(=S)(OCC)Oc1nc(Cl)c(Cl)cc1Cl`: the half-maximal activity concentration (AC50) is 26.1 µM (active).
Turning to `COC(=O)c1sccc1S(=O)(=O)NC(=O)Nc1nc(C)nc(OC)n1`, the call was inactive.
With `CCOP(OCC)OCC`, the compound was called inactive.
As to `O=C(OC1CCCCC1)c1ccccc1C(=O)OC1CCCCC1`, the AC50 is 74.7 µM (active).
Take `C[C@]12CCC(=O)C[C@@H]1CC[C@@H]1[C@@H]2CC[C@]2(C)[C@@H](O)CC[C@@H]12`: the AC50 was 52.1 µM (active) and the call was inactive.
Take `Cc1ccc(N)cc1Cl`: the call was inactive.
Take `O=[N+]([O-])c1ccc2c3c(cccc13)CC2`: the compound was classed as inactive.
The same measure, in the same setting: the same measure for `CCC(=O)c1ccccc1`: “inactive”; for `CCCCC(CC)CO[N+](=O)[O-]` (stereo not given): “inactive”.

The values above are taken from PubChem BioAssay (EPA / NIEHS).
